Assay results: PubChem BioAssay (Tox21)
Where “and” joins values, the source holds several entries; their conditions need not be identical. Equal values may be shown once. Results filed as inconclusive are left out. A call without a number means that no potency is given here. A number with no mark means an inactive call. Calls of active or inactive are those of the source. Calls come from the whole dose curve; as a rule, active = well fitted cell-killing curve with a large enough effect in the repeat runs; inconclusive = weak or mixed curves, or effect the other way; inactive = flat fitted curve, though single readings scatter.

What was measured:
[1] = cAMP Responsive Elements (CRE) small molecule antagonists, cell-based qHTS assay: qHTS cell viability counter screen (AID 2060913); conditions: CRE-bla HEK293T viability, CellTiter-Glo luminescence, 5 h; series mostly up to 92.4 µM; note: nearly all actives have a fitted effect of over 40% in size
Outline: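 Cytotoxicity read in the same wells as the CRE-bla HEK293T antagonist assay: after 3 h compound with 0.25 uM NKH477 final and 2 h beta-lactamase substrate, CellTiter-Glo luminescence measured.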

[2] = cAMP Responsive Elements (CRE) small molecule agonists, cell-based qHTS assay: qHTS cell viability counter screen (AID 2060914); conditions: CRE-bla HEK293T viability, CellTiter-Glo luminescence, 5 h; series mostly up to 92.4 µM; note: nearly all actives have a fitted effect of over 50% in size
Outline: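 Luminescence read-out (CellTiter-Glo, 30 min RT) of ATP-based viability in CRE-bla HEK 293T cells, run in the same wells as the β-lactamase reporter assay after 3 h compound treatment at 37 °C.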
Potency is the fitted concentration of half-maximal effect.

Row | SMILES | Potency [1] | Potency [2] | viability change, negative = cytotoxic [1] | activity change, negative = cytotoxicity [2]
1 | CC(C)N(CCC(C(N)=O)(c1ccccc1)c1ccccn1)C(C)C (stereo unspecified) | inactive | inactive | – | –
2 | C[C@]1(O)CC[C@H]2[C@@H]3CCC4=CC(=O)CC[C@]4(C)[C@@]3(F)[C@@H](O)C[C@@]21C | inactive | inactive | – | –
3 | O=C(CCCN1CCC(n2c(=O)[nH]c3ccccc32)CC1)c1ccc(F)cc1 | inactive | inactive | – | –
4 | CC(C)(C)N(NC(=O)c1ccc(Cl)cc1)C(=O)c1ccccc1 | inactive | inactive | – | –
5 | Cc1nc(N)nc(N)n1 | inactive | inactive | – | –
6 | OC(c1ccc(Cl)cc1)(c1cncnc1)c1ccccc1Cl (stereo unspecified) | inactive | inactive | – | –
7 | Cc1cccc(OP(=O)(Oc2cccc(C)c2)Oc2cccc(C)c2)c1 | inactive | inactive | – | –
8 | Cl/C=C\CCl | inactive | inactive | – | –
9 | Cc1cc(=O)[nH]o1 | inactive | inactive | – | –
10 | N[C@@H](Cc1ccc(Oc2cc(I)c(O)c(I)c2)c(I)c1)C(=O)O | inactive | inactive | – | –
11 | CC(Cc1ccc2c(c1)OCO2)NO (stereo unspecified) | inactive | inactive | – | –
12 | Nc1cc(Cl)cc(Cl)c1 | inactive | inactive | – | –
13 | CCC[N+](=O)[O-] | inactive | inactive | – | –
14 | COc1ccccc1N | inactive | inactive | – | –
15 | CC(=O)c1cc2c(cc1C)C(C)(C)C(C)CC2(C)C (stereo unspecified) | inactive | inactive | – | –
16 | Cc1ccc2c(c1)C1CN(C)CCC1N2 (stereo unspecified) | – | – | -0.367% [at 18.9 µM] | -0.524% [at 18.9 µM]
17 | O=P(OCCCl)(OCCCl)OCCCl | inactive | inactive | – | –
18 | CCOC(=O)N(C)C(=O)CSP(=S)(OCC)OCC | inactive | inactive | – | –
19 | CC(=O)C1CCOC1=O (stereo unspecified) | inactive | inactive | – | –
20 | Nc1cccnc1 | inactive | inactive | – | –
21 | Cn1c(N)nc2c3cccnc3ccc21 | inactive | inactive | – | –
22 | C=CC[C@]1(O)CC[C@H]2[C@@H]3CCC4=CC(=O)CCC4=C3C=C[C@@]21C | inactive | inactive | – | –
23 | Oc1c(Cl)cccc1Cl | inactive | inactive | – | –
24 | CC(C)N1C(=O)c2ccccc2NS1(=O)=O | inactive | inactive | – | –
25 | CCOP(=O)(OCC)Oc1ccc([N+](=O)[O-])cc1 | inactive | inactive | – | –
26 | CCOc1cc(C=O)ccc1O | inactive | inactive | – | –
27 | Cc1ccc(N)c(N)c1 | inactive | inactive | – | –

Row | SMILES | Potency [1] | Potency [2] | viability change, negative = cytotoxic [1] | activity change, negative = cytotoxicity [2]
28 | CCCC[N+]1(C)[C@@H]2CC(OC(=O)[C@H](CO)c3ccccc3)C[C@H]1[C@@H]1O[C@@H]12 (stereo partly specified) | inactive | inactive | – | –
29 | CC(O)(CS(=O)(=O)c1ccc(F)cc1)C(=O)Nc1ccc(C#N)c(C(F)(F)F)c1 (stereo unspecified) | inactive | inactive | – | –
30 | O=C(O)C1C(C(=O)O)C2(Cl)C(Cl)=C(Cl)C1(Cl)C2(Cl)Cl (stereo unspecified) | inactive | inactive | – | –
31 | COc1ncc(F)c2nc(S(=O)(=O)Nc3c(F)cccc3F)nn12 | inactive | inactive | – | –
32 | N#CNC#N | inactive | inactive | – | –
33 | CNC(=O)Oc1ccc(N(C)C)c(C)c1 | inactive | inactive | – | –
34 | COc1ccc2c3c1O[C@H]1[C@H](O)CC[C@H]4[C@@H](C2)N(C)CC[C@@]341 | inactive | inactive | – | –
35 | CCn1cc[n+](C)c1 | inactive | inactive | – | –
36 | CCC(C)(C)c1ccc(O)c(C(C)(C)CC)c1 | 27.3 µM (active) | 30.3 µM (active) and 24.3 µM (active) | – | –
37 | C=CC(Cl)CCl (stereo unspecified) | inactive | inactive | – | –
38 | COc1ccc2c(C(=O)c3ccc(Cl)cc3)c(C)n(CC(=O)O)c2c1 | inactive | inactive | – | –
39 | ClC1=C(Cl)[C@]2(Cl)[C@@H]3[C@@H]4C[C@@H]([C@H]5O[C@@H]45)[C@@H]3[C@@]1(Cl)C2(Cl)Cl | 54.5 µM (active) | 61.1 µM (active) | – | –
40 | ClCc1ccccn1 | inactive | inactive | – | –
41 | O=[N+]([O-])c1cccc2cccc([N+](=O)[O-])c12 | inactive | inactive | – | –
42 | CCN(CC)C1CCCCC1 | inactive | inactive | – | –
43 | O=C(Nc1ccccc1)N(Cc1ccc(Cl)cc1)C1CCCC1 | inactive | inactive | – | –
44 | Cc1cccc(N)c1C | inactive | inactive | – | –
45 | CC(=O)C(C)(C)C | inactive | inactive | – | –
46 | CCCCCOC(=O)c1ccccc1C(=O)OCCCCC | inactive | inactive | – | –
47 | CN(C)N=O | inactive | inactive | – | –
48 | O=c1ssc(Cl)c1Cl | inactive | inactive | – | –
49 | CS(=O)(=O)NC(=O)c1cc(Oc2ccc(C(F)(F)F)cc2Cl)ccc1[N+](=O)[O-] | inactive | inactive | – | –
50 | Clc1ccc(CSC(Cn2ccnc2)c2ccc(Cl)cc2Cl)cc1 (stereo unspecified) | inactive | inactive | – | –
51 | O=C(O)COc1ccccc1 | inactive | inactive | – | –
52 | CCOP(O)OCC | inactive | inactive | – | –
53 | c1ccc2c(c1)Nc1ccccc1S2 | inactive | inactive | – | –
